This is an account of results in PubChem BioAssay (NCI).

About 83,000 compounds went through this panel and 20% of them were active in at least one assay; those are over-represented in the sample as a whole.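 Growth was measured after 48 h exposure to one concentration of compound in 96-well plates. Values under 10 count as active.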 A number with no mark means an inactive call. Calls of active or inactive are those of the source.

Some test systems named below: DU-145 prostate; K-562 leukemia; MALME-3M melanoma; MDA-MB-231 breast; RXF 393 renal; SF-268 CNS; SF-295 CNS; SF-539 CNS; UACC-257 melanoma; M14 melanoma; HCT-15 colon; SNB-75 CNS; SNB-19 CNS; U251 CNS; PC-3 prostate; SK-MEL-5 melanoma; UACC-62 melanoma; LOX IMVI melanoma; SK-MEL-28 melanoma; HT29 colon.
Holding throughout (assay): NCI-60 one-dose screen, 48 h (100 = growth as untreated, 0 = no growth, -100 = all killed)
What all share (details): 10 µM unless noted

Regarding `CC(=O)c1c(C)nc2ccccc2c1/C=C/c1ccc(F)cc1`, the growth in the assay on DU-145 prostate was 96.1%; with K-562 leukemia, 60.2%; with MALME-3M melanoma, 123%; in the assay with MDA-MB-231 breast, 93.8%; in the assay with RXF 393 renal, 92.7%; in the assay with SF-268 CNS, 90.6%. In addition, the growth was 84% in the assay with SF-295 CNS; 90.4% in the assay on SF-539 CNS; 95.2% in the assay on UACC-257 melanoma; 107% in the assay on M14 melanoma; 84.8% with HCT-15 colon; 82.4% in the assay on SNB-75 CNS. Moreover, the growth was 93% in the assay with SNB-19 CNS; 86.7% in the assay with U251 CNS; 79.1% in the assay with PC-3 prostate; 69.5% with SK-MEL-5 melanoma; 74.9% in the assay on UACC-62 melanoma; 81.4% in the assay on LOX IMVI melanoma. The growth in the assay on SK-MEL-28 melanoma is 114%.

Turning to `Cn1ccc(=O)c(C(=O)Nc2nsc3ccc([N+](=O)[O-])cc23)c1`, the growth with DU-145 prostate was 63.2%; with K-562 leukemia, 78.3%; with MALME-3M melanoma, 65.7%; in the assay on MDA-MB-231 breast, 47.9%; with RXF 393 renal, 35.9%; with SF-268 CNS, 74.9%. For the same molecule, the growth was 110% with SF-295 CNS; 77.6% in the assay on SF-539 CNS; 89.6% with UACC-257 melanoma; 46.6% in the assay on M14 melanoma; 54.9% with HCT-15 colon; 72.1% in the assay on SNB-75 CNS. Further, the growth with SNB-19 CNS is 91.3%; in the assay with PC-3 prostate it was 56.8%; in the assay on SK-MEL-5 melanoma, 87.4%; in the assay with UACC-62 melanoma, 32.6%; in the assay with LOX IMVI melanoma it was 51.3%; with SK-MEL-28 melanoma, 78.3%.

As to `O=S(=O)(Nc1cc(F)cc(Cl)c1)c1ccc(-c2cnc(C3CC3)o2)cc1`, the growth was 35.6% in the assay on DU-145 prostate; 17.1% with K-562 leukemia; 52.1% in the assay with MALME-3M melanoma; 42.7% in the assay on MDA-MB-231 breast; 14.8% in the assay with RXF 393 renal; 59.5% in the assay with SF-268 CNS. The growth in the assay with SF-295 CNS is 22.4%; with SF-539 CNS it was 5.3% (active); in the assay on UACC-257 melanoma, 62.9%; in the assay with M14 melanoma, 25.2%; with HCT-15 colon, 25.4%; in the assay on SNB-75 CNS it was -22.1% (active). Besides, the growth with SNB-19 CNS is 30.4%; with U251 CNS it was 33.6%; in the assay on PC-3 prostate, 32%; in the assay on SK-MEL-5 melanoma, 19.9%; with UACC-62 melanoma, 35.1%; in the assay with LOX IMVI melanoma, 39.3%. Also, the growth with SK-MEL-28 melanoma is 71.3%.

As to `Oc1c(Br)cc(Br)c2ccc(Cn3cc(-c4ccccc4C(F)(F)F)nn3)nc12`, the growth with DU-145 prostate is 86%; with K-562 leukemia, 4.64% (active); with MALME-3M melanoma it was 89.6%; in the assay with MDA-MB-231 breast, 109%; in the assay on RXF 393 renal it was 60.1%; with SF-268 CNS, 94.1%. Moreover, the growth is 104% in the assay on SF-295 CNS; 97.3% in the assay with SF-539 CNS; 79% in the assay on UACC-257 melanoma; 94.6% with M14 melanoma; 62.7% in the assay with HCT-15 colon; 80.8% in the assay with SNB-75 CNS. Further, the growth in the assay on SNB-19 CNS is 94.3%; in the assay on U251 CNS it was 106%; in the assay with PC-3 prostate it was 104%; in the assay on SK-MEL-5 melanoma it was 103%; in the assay on UACC-62 melanoma, 95.5%; in the assay on LOX IMVI melanoma it was 77.2%. In addition, the growth with SK-MEL-28 melanoma is 96.9%.

As for `O=C1c2c(c3c4ccccc4[nH]c3c3ccc4ccccc4c23)C(=O)N1CCN1CCNCC1`, the growth in the assay with DU-145 prostate is 8.13% (active); in the assay on K-562 leukemia, -41.5% (active); with MALME-3M melanoma it was 80.7%; with MDA-MB-231 breast it was -66.8% (active); in the assay with RXF 393 renal, 91.6%; in the assay on SF-268 CNS it was 80.1%. The growth in the assay with SF-295 CNS was 89.4%; in the assay on SF-539 CNS, 82.6%; in the assay with UACC-257 melanoma, 109%; in the assay with M14 melanoma, 6.23% (active); in the assay with HCT-15 colon it was -45.2% (active); in the assay on SNB-75 CNS, 85%. For the same molecule, the growth was 74.3% in the assay on SNB-19 CNS; -11.2% (active) with U251 CNS; 56.6% in the assay with PC-3 prostate; 73.5% in the assay with SK-MEL-5 melanoma; 82% in the assay on UACC-62 melanoma; -87.2% (active) in the assay with LOX IMVI melanoma. In addition, the growth with SK-MEL-28 melanoma was 100%.

As to `Cc1cc(N2CCCCC2)cc(C)c1-c1csc(NC(=O)c2ccncc2)n1`, the growth was 77% with DU-145 prostate; 22.1% in the assay with K-562 leukemia; 59.7% in the assay with MALME-3M melanoma; 54.5% in the assay on MDA-MB-231 breast; 77.6% with RXF 393 renal; 60% in the assay on SF-268 CNS. The growth is 22.5% in the assay on SF-295 CNS; 81.1% in the assay on SF-539 CNS; 33.2% in the assay with UACC-257 melanoma; 57.8% in the assay with M14 melanoma; 80.5% in the assay on HCT-15 colon; 55.7% in the assay with SNB-75 CNS. Moreover, the growth was 59.8% with SNB-19 CNS; 63% with U251 CNS; 48.1% in the assay on PC-3 prostate; -8.97% (active) in the assay with SK-MEL-5 melanoma; 45.1% in the assay on UACC-62 melanoma; 47.1% in the assay with LOX IMVI melanoma. The growth in the assay on SK-MEL-28 melanoma was 64.9%.

As for `COc1ccc2cc1Oc1ccc(cc1)C[C@H]1c3c(cc4c(c3Oc3cc5c(cc3OC)CCN(C)[C@@H]5C2)OCO4)CCN1C`, the growth with DU-145 prostate was 59.6%; in the assay on K-562 leukemia, -2.72% (active); in the assay on MALME-3M melanoma, -46.1% (active); in the assay with MDA-MB-231 breast, -5.97% (active); with RXF 393 renal it was -18.7% (active); with SF-268 CNS, 36.4%. The growth is 58.1% with SF-295 CNS; -55.7% (active) in the assay with SF-539 CNS; -78.4% (active) in the assay with UACC-257 melanoma; -86.2% (active) in the assay with M14 melanoma; 27% in the assay on HCT-15 colon; 71.4% in the assay with SNB-75 CNS. In addition, the growth was 75.9% in the assay on SNB-19 CNS; 26.8% in the assay on U251 CNS; 43.9% in the assay on PC-3 prostate; -97% (active) in the assay on SK-MEL-5 melanoma; 34.4% in the assay with UACC-62 melanoma; -41.7% (active) in the assay on LOX IMVI melanoma. In addition, the growth in the assay on SK-MEL-28 melanoma was -54.9% (active).

For the molecule `COC1=CC(c2ccc[nH]2)=N/C1=C\c1[nH]c(C)c(C)c1CCC(=O)OCc1ccccc1`, the growth was 18.4% with DU-145 prostate; -7.62% (active) with K-562 leukemia; -64.8% (active) with MALME-3M melanoma; -49.5% (active) in the assay with MDA-MB-231 breast; -35.2% (active) in the assay on RXF 393 renal; 5.89% (active) in the assay on SF-268 CNS. Further, the growth in the assay on SF-295 CNS was -60.1% (active); with SF-539 CNS it was -52.3% (active); with UACC-257 melanoma, -49% (active); in the assay with M14 melanoma it was -60.8% (active); with HCT-15 colon it was -32.2% (active); in the assay on HT29 colon, 5.68% (active). The growth in the assay on SNB-19 CNS is 21%; with SK-MEL-5 melanoma it was -89.2% (active); with UACC-62 melanoma, -54.7% (active); with LOX IMVI melanoma, -62.9% (active); in the assay with SK-MEL-28 melanoma, -32.6% (active).

`CC(=O)/C(=C\c1c(-c2ccccc2)[nH]c2ccccc12)S(C)(=O)=O`: the growth in the assay with DU-145 prostate was 13.2%; with K-562 leukemia, -25.7% (active); in the assay on MALME-3M melanoma, 32.9%; in the assay on MDA-MB-231 breast, 32.3%; in the assay with RXF 393 renal, -5.08% (active); in the assay with SF-268 CNS it was 41.6%. For the same molecule, the growth was 3.77% (active) in the assay with SF-295 CNS; -34.8% (active) with SF-539 CNS; 59.8% in the assay with UACC-257 melanoma; 3.01% (active) in the assay on M14 melanoma; 19.3% in the assay on HCT-15 colon; -28.8% (active) with SNB-75 CNS. For the same molecule, the growth with SNB-19 CNS is 23.2%; with U251 CNS, 15.3%; in the assay with PC-3 prostate, 21.6%; in the assay with SK-MEL-5 melanoma, -6.28% (active); with UACC-62 melanoma, 17.5%; in the assay on LOX IMVI melanoma, 33.1%. Further, the growth with SK-MEL-28 melanoma is 34.4%.

For the molecule `OCCn1cc(-c2nc(-c3c[nH]c4ncccc34)cs2)c2cc(F)ccc21`, the growth was 83.7% in the assay with DU-145 prostate; 21.5% in the assay on K-562 leukemia; 84.9% in the assay with MALME-3M melanoma; 64.5% in the assay with MDA-MB-231 breast; 51.1% in the assay on RXF 393 renal; 77% with SF-268 CNS. Besides, the growth in the assay on SF-295 CNS was 72.1%; with SF-539 CNS, 81.5%; in the assay with UACC-257 melanoma it was 87.8%; in the assay with M14 melanoma, 63.8%; with HCT-15 colon it was 41.6%; in the assay on SNB-75 CNS, 72.5%. For the same molecule, the growth in the assay on SNB-19 CNS was 79.5%; in the assay on U251 CNS, 62.9%; in the assay with PC-3 prostate it was 48.7%; in the assay with SK-MEL-5 melanoma, 63%; in the assay on UACC-62 melanoma, 63.3%; in the assay with LOX IMVI melanoma, 65.5%. In the assay with SK-MEL-28 melanoma, the growth is 89.8%.

For `Clc1cc(Cl)c(Cl)c(-c2nnc(SCc3ccncc3Br)o2)c1`, the growth in the assay on DU-145 prostate is 99.9%; in the assay with K-562 leukemia it was 69.5%; in the assay with MALME-3M melanoma, 100%; with MDA-MB-231 breast, 93.3%; in the assay with RXF 393 renal, 128%; in the assay on SF-268 CNS it was 97.8%. Moreover, the growth is 95.2% with SF-295 CNS; 90.9% with SF-539 CNS; 103% in the assay on UACC-257 melanoma; 97.9% in the assay on M14 melanoma; 112% in the assay on HCT-15 colon; 84.4% in the assay with SNB-75 CNS. The growth in the assay with SNB-19 CNS is 102%; in the assay with U251 CNS, 90.3%; in the assay on PC-3 prostate, 92.4%; with SK-MEL-5 melanoma it was 81.8%; in the assay with LOX IMVI melanoma, 95%; in the assay on SK-MEL-28 melanoma, 94.4%.

For `O=C(Nc1cccc(-c2ccc(Cl)c(C(F)(F)F)c2)c1)C1CCN(Cc2cccc3cccnc23)CC1`, the growth in the assay on DU-145 prostate is 10.8%; in the assay with K-562 leukemia, -6.99% (active); in the assay on MALME-3M melanoma it was -75.6% (active); in the assay on MDA-MB-231 breast, -24.1% (active); with RXF 393 renal, 8.93% (active); in the assay with SF-268 CNS it was 40.1%. The growth was -43.9% (active) in the assay with SF-295 CNS; -88.7% (active) in the assay on SF-539 CNS; 19.8% with UACC-257 melanoma; -68.5% (active) with M14 melanoma; -83% (active) in the assay on HCT-15 colon; -62.2% (active) in the assay with HT29 colon. Further, the growth with SNB-19 CNS was 61.4%; in the assay on U251 CNS, -82.4% (active); in the assay with SK-MEL-5 melanoma, -93.4% (active); in the assay on UACC-62 melanoma, 25.9%; in the assay on LOX IMVI melanoma, -98.2% (active); in the assay with SK-MEL-28 melanoma it was -67.6% (active).
